From PubChem BioAssay
Only some compounds are listed: those with a hit (about 9.6% of all), similar ones and a draw of the others.
L major viab – reduces viability of Leishmania major promastigotes. resazurin fluorescence viability. inhibition, % at 10 µM. hit rate 9% among 200,000; in the data active = inhibition above about 50%;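 note: promastigotes grown with compound for 44 hours at 28 °C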
PTEN del growth – PTEN-deleted cell growth suppression; HCT116 PTEN-null viability, CellTiter-Glo, 60 h; active compounds read low; viability, % at 10 µM; hit rate 1.2% among 140,000; AID 827;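 active = viability at or below a set limit, 4 SD under the median of all tested compounds, cut at about 3.7% in these data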;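 note: PTEN knockout HCT116 line with beta catenin targeted HCT116 as companion control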
Insulin prom up – MIN6 insulin promoter up-regulation | MIN6 insulin promoter-GFP reporter, high-content imaging; active compounds read high | hit rate 0.3% among 190,000 | z-score at 5 µM;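 active = z-score above 3 at 5 µM with at least 500 cells counted in the well; inconclusive = wells under 500 cells, flagged as cytotoxic or low count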
HCT116 bCat-KO – beta-catenin-lacking colon tumor cell growth suppression; HCT116 beta-catenin knockout viability, CellTiter-Glo, 60 h; active compounds read low; viability, % at 10 µM; hit rate 1.5% among 140,000;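 active = viability at or under a set limit, the compound median less 4 SD, cut at about 6% in these data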;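 note: 0% = Hyamine 1622 control at 20 µM and 100% = untreated cell control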
Insulin prom inh – TRM-6 insulin promoter activity inhibition. hit rate 0.9% among 130,000. inhibition, % at 2 µM. TRM-6 cells (human fetal islet line), insulin promoter-eGFP reporter, imaging; reporter expression induced with tamoxifen;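 active = inhibition above the mean plus 3 SD, with well images judged a real hit on visual review, cut at about 60% in these data, passing the limit was not always enough; inconclusive = inhibition over the cutoff but images rejected on review; inactive = inhibition not above the cutoff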
Autophagy HCS – modulators of autophagy. MEF GFP-LC3 puncta imaging; test concentration mostly 10 µM. calls only at 10 µM (by protocol). hit rate 0.98% among 190,000;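 active = percentage of spot-positive cells more than 3 SD above its plate mean, without a fluorescence outlier flag or 80% toxicity; inconclusive = no clear call, values can overlap the other calls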;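 note: spot-positive cell cutoff set from DMSO-treated cells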
* marks the source's active call; other numbers are inactive results; i = inactive; ? = inconclusive; · = not tested or not shown; + = active, no number.

SMILES	L major viab	PTEN del growth	Insulin prom up	HCT116 bCat-KO	Insulin prom inh	Autophagy HCS
C(=N\Nc1nc2ccccc2[nH]1)/c1ccc2c(c1)OCO2	96*	·	-0.98	·	38	i
COc1ccc2c(c1)C(C)=CC(C)(C)N2S(=O)(=O)c1ccc(Br)cc1	95*	·	-1.7	·	·	i
COc1ccc(-c2nc3ccccc3s2)cc1O	-6	79	-0.06	79	86*	i
CC1(C)CC(=O)c2cc(C(=O)N3CCCC(C)(C)C3)c(=O)n(-c3ccccc3)c2C1	83*	103	?	92	·	i
Cc1nc2ccccc2nc1CN1CCN(Cc2ccc(F)c(F)c2)C(CCO)C1 (centres undefined)	5	·	1.3	·	·	i
c1csc(-c2nn3c(Cn4cnc5ccccc54)nnc3s2)c1	40	96	-0.16	104	48	i
C=CCNc1oc(-c2cccs2)nc1S(=O)(=O)c1ccccc1	96*	·	0.07	·	·	i
Cc1ccc(N=Nc2c(N)[nH]n3c(=O)cc(C)nc23)cc1	2	57	-0.39	44	17	i
Cc1oc(-c2cccs2)nc1CN1CCN(CCC(C)C)C(CCO)C1 (centres undefined)	84*	·	·	·	·	i
O=C(O)c1sc2ncccc2c1OCc1ccccc1	-6	·	0.13	·	24	i
COCCn1c(SCC(=O)N2CC(=O)Nc3ccccc32)nc2ccccc21	52*	90	-0.05	94	-49	i
CC(C)CC(=O)NC(=S)Nc1ccc(NC(=O)c2ccco2)cc1	0	95	0.12	96	-67	i
NC(=O)CCC(NS(=O)(=O)c1ccc(Cl)cc1)C(=O)NCc1ccc(Cl)cc1 (centres undefined)	60*	94	0.4	89	6	i
O=C(N/N=C/c1ccncc1)c1ccc(OCc2ccccc2)cc1	·	·	0.07	·	·	·
O=C(NC(=S)N1CCCc2ccccc21)c1ccc(Cl)cc1	64*	78	1.2	83	-22	i
CCOC(=O)c1ccc(NS(=O)(=O)c2ccc3[nH]c(=O)[nH]c3c2)cc1	-13	84	0.65	81	62	i
c1ccc(-c2csc3ncnc(N4CCc5ccccc5C4)c23)cc1	89*	60	0.23	57	0	i
O=[N+]([O-])c1ccc(-c2nc(NCc3ccccc3)c3ccccc3n2)cc1	20	72	0.91	86	·	i
CC(C)CC1NC(=O)N(CC(=O)N2CCCc3ccccc32)C1=O (centres undefined)	-8	·	0.8	·	·	i
Cc1ccccc1-c1cc(C(=O)Nc2nc3c(s2)CCCC3)c2ccccc2n1	65*	88	-0.26	83	·	i
CC1CCN(S(=O)(=O)c2ccc(NC(=O)CN3CCN(C)CC3)cc2)CC1	24	97	0.44	103	-7	i
CCOC(=O)C(C)Oc1c(Br)cc(C2NC(=O)NC(C)=C2C(C)=O)cc1OCC (centres undefined)	-1	99	1.5	98	7	i
COc1ccccc1NC(=O)c1cccc(NC(=O)c2ccco2)c1	88*	86	-1.6	82	-77	i
Brc1ccc2nc(-c3ccncc3)c(NC3CCCC3)n2c1	34	·	-0.74	·	·	i
O=C(COC(=O)c1ccccc1O)Nc1cccnc1Cl	46	90	0.25	93	18	i
SMILES	L major viab	PTEN del growth	Insulin prom up	HCT116 bCat-KO	Insulin prom inh	Autophagy HCS
O=C(NCc1ccc2c(c1)OCO2)C1CCCN1C(=O)Nc1ccc(F)cc1 (centres undefined)	92*	107	0.49	94	·	i
N#Cc1ncc(-c2ccc3c(c2)OCCOCCOCCOCCOCCO3)nc1C#N	96*	2.8*	0.5	3.8*	-123	i
CCOC(=O)c1sc(=NC(=O)CCS(=O)(=O)c2ccccc2)n(C)c1C	-2	·	0.25	·	31	i
COc1ccc(NC(=O)CC2(Cc3ccccc3)CCOC(C)(C)C2)cc1 (centres undefined)	55*	86	-0.99	75	-31	i
CC1Cc2ccccc2N1C(=O)C1CCN(S(=O)(=O)Cc2ccccc2)CC1 (centres undefined)	54*	107	-0.64	90	·	i
Cc1ccc(NC(=O)CN(C)S(=O)(=O)c2cccc3nsnc23)cc1C	12	80	0.43	82	0	i
N#CC1=C(N)Nc2nc3ccccc3n2C1c1ccc(Cl)cc1 (centres undefined)	77*	83	-0.27	89	22	i
CCOC(=O)c1[nH]c(C)c(C(=O)Nc2cc(Cl)ccc2C)c1C	-2	16	0.9	15	-119	i
CS(=O)(=O)N1CCN(c2ccc(NC(=O)C(c3ccccc3)c3ccccc3)cc2)CC1	7	84	·	93	56	i
O=C(c1cc(-c2ccco2)nc2ccccc12)N1CCN(c2ccc(F)cc2)CC1	67*	86	0.81	93	24	i
COc1ccc(Cl)cc1NC(=O)c1c(-c2ccccc2)noc1C	-2	93	18*	93	-473	i
COc1ccccc1NC(=O)CCN1C(=O)C2CC=C(Cl)CC2C1=O (centres undefined)	-6	110	-0.28	97	-36	i
Oc1ccc(F)c2cccnc12	8	·	-0.26	·	·	i
COC(=O)C1=CN(Cc2cccs2)C=C(C(=O)OC)C1c1ccc(OC)cc1OC	98*	·	0.04	·	·	i
O=c1[nH]ncc2c3ccccc3n(Cc3cccc(Cl)c3)c12	-6	·	0.26	·	0	i
C=CCOc1nc2c(c(=O)n(C)c(=O)n2C)n1Cc1ccccc1	·	·	-0.44	·	·	·
Cc1cc2c(N=O)c(NO)ccc2[nH]1	83*	5	-1.6	4.7*	-9	i
COc1ccc(NC(=O)c2ccco2)cc1NC(=O)c1cccc(OC(C)C)c1	14	62	-0.49	72	·	+
COc1cc(/C=C(\CC(=O)O)c2nc3ccccc3s2)cc(OC)c1O	-7	·	0.36	·	-56	i
Cc1c(C(=O)OC2CCCC2)[nH]c2c1C(=O)CC(c1ccco1)C2 (centres undefined)	1	12	1.1	10	-360	+
Cc1noc2c1C(c1ccc(N(C)C)cc1)C1=C(CC(C)(C)CC1=O)N2 (centres undefined)	4	73	0.31	69	-23	i
COc1cc(CNc2ccc(N3CCCC3)cc2)ccc1OCc1ccccc1	-1	14	0.55	10	·	i
Cc1ccc(C(=O)OCC(=O)Nc2sc3c(c2C#N)CCC3)cc1	52*	89	0.09	105	-55	i
